High-throughput results deposited in PubChem by Buhrlage Lab, Dana-Farber Cancer Institute and Novartis Institutes for BioMedical Research (Cambridge, Mass).
USP30 block: inhibitors of human USP30 deubiquitinase; AID 1645860; inhibition, % at 25 µM; 47,000 tested, 5.3% active; Q70CQ3; purified USP30, Ub-rhodamine cleavage fluorescence
Target sequence (Q70CQ3 whole entry, looked up): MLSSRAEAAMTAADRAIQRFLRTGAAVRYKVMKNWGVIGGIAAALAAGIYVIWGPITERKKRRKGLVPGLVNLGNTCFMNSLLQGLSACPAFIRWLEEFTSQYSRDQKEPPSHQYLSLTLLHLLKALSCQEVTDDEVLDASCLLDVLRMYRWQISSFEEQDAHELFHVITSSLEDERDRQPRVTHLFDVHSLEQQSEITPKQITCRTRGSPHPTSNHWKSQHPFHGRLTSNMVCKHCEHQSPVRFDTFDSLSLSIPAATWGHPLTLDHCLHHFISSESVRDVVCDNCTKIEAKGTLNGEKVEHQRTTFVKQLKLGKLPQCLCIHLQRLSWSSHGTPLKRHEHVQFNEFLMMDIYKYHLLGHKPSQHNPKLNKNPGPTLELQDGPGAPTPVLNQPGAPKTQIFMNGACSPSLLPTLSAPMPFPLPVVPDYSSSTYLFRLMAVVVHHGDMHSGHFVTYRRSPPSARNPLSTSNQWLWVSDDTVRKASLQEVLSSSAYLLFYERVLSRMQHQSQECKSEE
USP28 block: blocks human USP28 ubiquitin-rhodamine cleavage; Q96RU2; purified USP28, Ub-rhodamine cleavage fluorescence, 30 min; inhibition, % at 25 µM; 47,000 tested, 3% active; AID 1645857
USP17 inh: blocks human USP17 ubiquitin-rhodamine cleavage | purified USP17, Ub-rhodamine cleavage fluorescence, 3 h | inhibition, % at 50 µM | 47,000 tested, 6.5% active | A8MUK1
OTUD3 inh: inhibitors of human OTUD3 deubiquitinase; Q5T2D3; purified OTUD3, Ub-rhodamine fluorescence, 2 h; inhibition, % at 25 µM; 47,000 tested, 0.7% active
The depositor's hits bear a star; i = inactive; . = not tested or not shown. Most compounds without a hit are left out; they make up all but 11% or so of the library. No stated cut-off is given here; in the data, active means inhibition above about 30%; inactive means the rest.

SMILES	USP30 block	USP28 block	USP17 inh	OTUD3 inh
Cc1nnc(SCC(=O)c2ccc3ccccc3c2)n1Cc1ccccc1	6.1	0.8	0.1	-3.0
Cc1ccc(OC(=O)c2cn(-c3ccccc3)nc2-c2cccnc2)cc1	45.1*	-4.1	55.4*	9.8
Cn1cc(-c2cnc(N3CCCC3)nc2)cc1C(=O)NCC1CCOCC1	-221.8	-95.8	-100.3	-73.2
Cc1ccc(-c2cc(NC(=O)CN3CCN(CC(=O)N(C)C)CC3)on2)cc1	-20.5	-9.1	-7.7	-6.2
CC(C)CC1Nc2ccc(C(=O)NCCCN3CCCC3)cc2NC1=O (stereo not drawn)	4.9	0.0	38.3*	-1.1
N#Cc1ccc(NC(=O)COc2ccc(-n3cnnn3)cc2)cc1	36.8*	20.7	49.1*	8.4
COc1ccc2nc(C(=O)N3CCN(c4ccccn4)CC3)cn2n1	-1.3	-2.1	3.3	4.9
O=C1OC(C(=O)Nc2nc3c(ccc4ccccc43)s2)Cc2ccccc21 (stereo not drawn)	9.3	5.7	39.0*	14.7
Cc1nc2nc(N(Cc3ccc(F)cc3)C(=O)c3cccs3)[nH]n2c(=O)c1C	-11.1	1.7	5.6	4.0
O=C(Cn1c(=O)n(Cc2ccncc2)c(=O)c2ncccc21)Nc1ccccc1	-0.6	3.1	-0.8	5.2
Cc1ccccc1-c1nnc(-c2ccc(C(=O)NCc3ccccc3F)cc2)o1	66.1*	27.8	35.9*	0.3
CCOC(=O)CSc1ncnc2c1sc1nc(-c3ccccc3)c3c(c12)CCC3	-92.4	-28.0	-51.5	-21.7
Cn1c(CCN2CCCC2)nc2cc(NC(=O)c3ccccc3)ccc21	-23.5	2.6	59.2*	-6.3
CCN1CCc2c(cccc2-n2nnc(C(=O)NC3CCCCC3)c2C)C1	-51.7	-19.1	-11.7	-11.6
O=C(Nc1ccc(Cl)cc1)C1CCCN(c2ncnc3nc[nH]c23)C1 (stereo not drawn)	-31.0	-10.3	39.0*	-5.0
CN(C)C(=O)CNC(=O)c1nc2c(s1)CCCN2c1ccccc1	.	.	-50.4	-2.6
CCOc1ccc(CCNC(=O)c2cccc3c2C(=O)N(CCOC)C3)cc1OCC	-8.7	52.7*	-16.2	-1.1
CCn1c(C(=O)O)c(CNCc2ccc(Cl)cc2)c2ccc(C)cc21	-12.8	-7.6	-10.7	-15.9
c1ccc(-n2c(SCCc3ccncc3)nnc2N2CCOCC2)cc1	42.0*	11.2	19.3	16.7
COC(=O)c1ccc(N2CCN(C(=O)c3ccccc3)CC2)c(NC(=O)c2cc(OC)c(OC)c(OC)c2)c1	-0.2	0.2	8.5	-10.2
O=C(CCc1nc(CSc2nc3ccccc3o2)no1)Nc1ccccc1F	16.2	47.6*	17.1	12.8
Cc1ccc(C)c(OCCOCCN2CCNCC2)c1C	5.6	2.0	-0.6	-1.6
Cc1c(C(=O)Nc2ccc(-c3nnc4n3CCCCC4)cc2)oc2c1ccc1ccccc12	-12.1	68.5*	-3.5	-0.2
Cc1ccc(CN2C[C@@H]3c4nc(N(C)C)ncc4CS(=O)(=O)[C@@H]3C2)cc1	30.5*	7.5	-3.3	6.1
COc1ccc(S(=O)(=O)Nc2cnc(N3CCCC3)nc2)cc1Cl	-8.6	-4.5	-11.6	-4.6
SMILES	USP30 block	USP28 block	USP17 inh	OTUD3 inh
CNC(=O)c1cc2c(=O)n3cccc(C)c3nc2n1Cc1ccccc1	6.8	0.4	79.6*	1.1
CC1=C(c2ccc(F)cc2)S(=O)(=O)N=C1Nc1ccc(Cl)cc1	0.1	5.2	55.7*	10.5
O=C(NCc1nnc2c(C(F)(F)F)cc(Cl)cn12)C1(c2ccc(Cl)cc2)CCCC1	13.9	2.5	6.8	1.4
Cc1nc(SCC(=O)Nc2cccc(Cl)c2)c2sc3nc4c(cc3c2n1)COC(C)(C)C4	32.1*	15.0	33.7*	10.9
COc1ccc(OC)c(S(=O)(=O)N2CCN=C2N2CCCC2)c1	6.8	14.6	13.4	12.2
Cc1ccc(C(=O)NC2CCN(Cc3c(C)noc3C)CC2)cc1F	-3.1	12.2	-2.1	3.7
Cc1nc(SCC(=O)Nc2ccc3c(c2)OCO3)c2oc3ccccc3c2n1	-13.6	3.3	7.1	1.2
Cc1cc(N)n(-c2nc3ccccc3n2Cc2c(F)cccc2Cl)n1	23.6	9.8	8.8	6.6
O=C(Nc1ccc2[nH]ccc2c1)C1CCN(S(=O)(=O)c2ccccc2)CC1	45.2*	9.7	28.8	1.9
Cc1ccc(S(=O)(=O)c2cnc(-c3ccccc3)nc2Oc2ccc(Cl)cc2C)cc1	23.9	8.6	12.1	16.0
Nc1c2c(nc3cc(Cl)ccc13)CCCC2=O	-13.2	-5.6	23.5	-7.1
Cc1cc(-c2cncnc2C2CCCN(C(=O)C3CC3)C2)on1 (stereo not drawn)	0.0	-2.8	-0.4	-2.0
O=C(N[C@H]1C[C@@H]2C[C@H]1CN2S(=O)(=O)c1cccnc1)c1ccccc1	-45.1	-18.4	-36.5	-10.6
CC(C)C(=O)N(Cc1ccc(-c2ccc(Cl)c(Cl)c2)o1)C1CCS(=O)(=O)C1 (stereo not drawn)	-132.2	-36.3	-5.1	-21.9
COc1ccc(C(=O)CSc2ccc3nnc(-c4cccnc4)n3n2)cc1	-19.0	-21.5	-6.7	-10.1
O=C(c1cc(S(=O)(=O)Nc2ccc(Cl)cc2)ccc1Cl)N1CCCc2ccccc21	-159.8	-40.9	-82.6	-36.3
COc1ccc(COC(=O)C2=C(C)NC(=O)CC2c2cccc([N+](=O)[O-])c2)cc1 (stereo not drawn)	20.0	85.7*	-5.3	2.3
O=C(Nc1ccc(Br)cc1F)c1ccc(S(=O)(=O)N2CCCC2)cc1	8.4	7.1	19.9	-3.0
COc1ccc(N2CCN(Cc3nnnn3Cc3ccc4c(c3)OCO4)CC2)cc1	52.9*	2.8	42.4*	-4.6
Cc1ccc(C(=O)Nc2c(C(=O)N3CCN(c4cccc(C)c4)CC3)[nH]c3ccccc23)cc1	-351.9	-46.4	-79.6	-49.5
CCCCc1nc2sc3c(SCC(=O)Nc4ccc(OC)cc4)ncnc3c2c2c1CCC2	47.6*	28.5	24.8	14.5
Cc1c(CC(=O)Nc2nn[nH]n2)c(=O)oc2cc3c(cc12)CCC1(CCCCC1)O3	57.5*	20.7	-0.1	6.3
O=C(NC1CCN(Cc2ccccc2)CC1)c1cc(-c2ccc(Cl)cc2)nc2ccccc12	-10.4	-0.1	2.2	-5.4
CCn1nc(C)c(CNC(=O)c2[nH]c3ccc(C)cc3c2NC(=O)c2cccc(C)c2)c1C	88.1*	24.1	76.5*	71.0*
N#Cc1ccc(C(=O)N2CCN(Cc3noc4ccccc34)CC2)cc1	6.4	7.3	-1.0	3.6
COc1ccc(CCNC(=O)C(=O)c2c(C)n(C)c3ccccc23)cc1OC	0.5	5.2	47.6*	3.0
NS(=O)(=O)c1ccc(CNS(=O)(=O)/C=C/c2ccccc2)cc1	78.2*	56.7*	85.9*	15.5
CC(C)OC(=O)c1cc2c(ccn2-c2ccc(F)cc2)n1CC(=O)NC1CCCCC1	19.3	17.6	23.4	46.7*
CC(C)(C)C(=O)N1CCN(c2ccc(N3CCCCC3)nn2)CC1	-6.5	-8.5	.	-6.4
